Reference: PubChem BioAssay AID588719 (Southern Research Specialized Biocontainment Screening …, 2011)
Out of some 1,500 compounds screened, about 920 (61%) were called active. The rule behind the calls is not given here. The set was probably picked from earlier hits. This is one part of the list. Entries with a potency or affinity are not part of this list.

Test: Vero 76 cell cytotoxicity, dose response, cytotoxicity control for VEEV inhibitor project (AID 588719)
Details: Vero 76 cells viability, cytotoxicity counter-screen; series mostly up to 25 µM

| SMILES | outcome |
| --- | --- |
| Cc1ccc([C@H]2C[C@@H](O)[C@H](n3cc(COC(=O)c4ccccc4)nn3)CN2CC2CCCCC2)cc1 | inactive |
| COc1ccc(CN(C)[C@H]2C[C@H]3c4[nH]c5ccccc5c4CCN3C[C@H]2[C@H](C)O)cc1 | inactive |
| CC(=O)Nc1ccc(CCNC(=O)c2ccc3ccccc3c2O)cc1 | inactive |
| Cc1cc(N/N=C/c2ccc3c(c2)OCO3)nc2ccccc12 | inactive |
| CCOC(=O)c1ccc(-c2ccc(/C=N/NC(=O)c3cncc(Br)c3)o2)cc1 | inactive |
| CC(C)Oc1ccccc1-c1cc(C(=O)N/N=C/c2cccnc2)c2ccccc2n1 | inactive |
| CCCc1ccc(-c2cc(C(=O)NCCc3ccc(S(N)(=O)=O)cc3)c3ccccc3n2)cc1 | inactive |
| CN(C)c1nc(OCCOC(=O)COc2ccc(Cl)cc2Cl)nc(N(C)C)n1 | inactive |
| COc1ccc(CCNC(=O)c2cc3c(=O)n4cccc(C)c4nc3n(CCCN3CCOCC3)c2=N)cc1 | inactive |
| O=C(CCNC(=O)c1ccc(Cl)cc1)NC1CCCc2ccccc21 (stereo not drawn) | inactive |
| CCOc1ccccc1N1CCN(Cc2cn[nH]c2-c2ccc(F)cc2)CC1 | inactive |
| COc1cccc2sc(N(CCCN(C)C)C(=O)c3ccc(S(=O)(=O)N4CCCc5ccccc54)cc3)nc12 | inactive |
| Cc1nc(SCC(=O)Nc2ccccc2Cl)c2c(C)c(C)sc2n1 | inactive |
| Cc1ccc(CCNc2ccc3ccccc3c2)cn1 | inactive |
| CN(C)CC(O)COc1ccc(C(C)(C)c2ccc(OCC(O)CN(C)C)cc2)cc1 (stereo not drawn) | inactive |
| CC(C)Cc1nc2oc3c(NCC(C)O)ncnc3c2c2c1CCCC2 (stereo not drawn) | inactive |
| Cc1cc(C(C)(C)C)cc(C)c1CCNC(=O)c1ccc[n+]([O-])c1 | inactive |
| CCN(CC(=O)Nc1ccc(NC(C)=O)cc1)C(=O)c1cc2c(s1)CCCC2 | inactive |
| CCOC(=O)Cn1c(-c2nonc2NC(=O)c2ccccc2F)nc2ccccc21 | inactive |
| CCOC(=O)c1ccccc1NC(=O)CSc1nc2ccccc2c(=O)n1CCCN1CCOCC1 | inactive |
| S=c1[nH]nc(-c2ccccn2)n1/N=C/c1ccc(-c2ccccc2Cl)o1 | inactive |
| CCOc1ccc(CCNC(=O)CCc2nc3ccccc3[nH]2)cc1OCC | inactive |
| COc1ccc(CCNC(=O)c2cc3c(=O)n4ccccc4nc3n(Cc3ccco3)c2=N)cc1OC | inactive |
| COc1ccc([C@H]2C[C@H](n3cc(-c4ccc(F)cc4)nn3)[C@@H](O)CN2C(=O)C2CCCCC2)cc1 | inactive |
| COc1ccc(C2c3[nH]c4ccccc4c3CCN2Cc2ccoc2)c(F)c1 (stereo not drawn) | inactive |
| Fc1ccc(C2c3[nH]c4ccccc4c3CCN2Cc2cccn2-c2ncccn2)cc1 (stereo not drawn) | inactive |

| SMILES | outcome |
| --- | --- |
| O=C(CCNC(=O)c1ccc(Br)cc1)NC1CCCc2ccccc21 (stereo not drawn) | inactive |
| CN1CCC(N(C)S(=O)(=O)c2ccc(NC(=O)COc3ccc(Cl)cc3)cc2)CC1 | inactive |
| CCN1CCN(c2sc(S(C)(=O)=O)nc2S(=O)(=O)c2ccc(C)cc2)CC1 | inactive |
| O=C1[C@H]2[C@@H](c3ccccc3)N[C@]3(CCCN(Cc4ccc(Br)cc4)C3=O)[C@H]2C(=O)N1Cc1ccccc1 | inactive |
| CCOC(=O)NC(C(Cl)(Cl)Cl)S(=O)(=O)c1ccccc1 (stereo not drawn) | inactive |
| Nc1ccc2nc(-c3cccc(-c4nc5ccc(N)cc5[nH]4)c3)[nH]c2c1 | inactive |
| O=C(COC(=O)c1ccc(Br)o1)Nc1cccc(S(=O)(=O)N2CCOCC2)c1 | inactive |
| O=C(COC(=O)Cc1ccc(S(=O)(=O)N2CCOCC2)s1)Nc1ccccc1Cl | inactive |
| CC1(C)CC2(OC2c2ccccc2[N+](=O)[O-])C(=O)c2ccccc21 (stereo not drawn) | inactive |
| [O-][n+]1c(/C=C/c2ccccc2)ccc2ccccc21 | inactive |
| CCOC(=O)C(=Cc1ccc(-n2ccnc2)cc1)C(=O)OCC | inactive |
| CCOC(=O)C(=Cc1ccc(-c2ccsc2C(=O)OC)o1)C(=O)OCC | inactive |
| O=C(O)C1CCN(C(=O)c2cc(F)cc3c2OCOC3)CC1 | inactive |
| Cc1ccc2c(c1)CCCN2S(=O)(=O)c1cccc(C(=O)Nc2ccccc2C(=O)O)c1 | inactive |
| O=C(O)C1CC=CCC1C(=O)Nc1ccc(S(=O)(=O)N2CCCc3ccccc32)cc1 (stereo not drawn) | inactive |
| Cc1cc2c(c(/C=C/C(=O)c3ccccc3)c1)OC1(C=C2)Oc2ccccc2C(=O)N1C (stereo not drawn) | inactive |
| CN(C)CCNC(=O)c1onc(CSc2ccc(F)c(F)c2)c1C(=O)NCCN(C)C | inactive |
| O=C(Oc1ccc2ccccc2c1Cl)N1CCCC1 | inactive |
| C=CCn1c(SCC(=O)NC23CC4CC(CC(C4)C2)C3)nc(O)cc1=O | inactive |
| O=C(NCc1cccnc1)c1ccc(NS(=O)(=O)c2cccc([N+](=O)[O-])c2)cc1 | inactive |
| Fc1ccccc1CSc1ncnc2c1ncn2C1CCCO1 (stereo not drawn) | inactive |
| N#C/C(=C\c1c(Oc2ccccc2Cl)nc2ccccn2c1=O)C(=O)NC1CCS(=O)(=O)C1 (stereo not drawn) | inactive |
| COc1cccc2c1C(=O)c1c(O)c3c(c(O)c1C2=O)C[C@@](O)(C(=O)CO)C[C@@H]3OC1CC(N)C(O)C(C)O1 (stereo partly drawn) | inactive |
| Cc1cccc(CS(=O)(=O)c2ncc(Cl)c(C(=O)Nc3ccc(F)cc3)n2)c1 | inactive |
| c1ccc2c3c([nH]c2c1)C1(CCNCC1)NCC3 | inactive |
| CC[C@@H](C)[C@H](NC(=O)OC(C)(C)C)c1nnc(S(=O)(=O)Cc2cc(C)ccc2C)o1 | inactive |

| SMILES | outcome |
| --- | --- |
| CC(=O)Nc1nnc(SCC(=O)c2ccc3c(c2)Cc2ccccc2-3)s1 | inactive |
| CCC(=O)Nc1nnc(SCC(=O)c2ccc3c(c2)Cc2ccccc2-3)s1 | inactive |
| Cc1cc(C)n(-c2nc(N(c3ccccc3)c3ccccc3)nc(-n3nc(C)cc3C)n2)n1 | inactive |
| CCOC(=O)c1c[nH]n2c(=O)cc(C)nc12 | inactive |
| O=C(CCS(=O)(=O)c1ccccc1)Nc1nnc(C(F)(F)F)s1 | inactive |
| Cc1ccc(CSCC(=O)Nc2ccccc2C(=O)O)cc1 | inactive |
| CC(C)CCn1nnnc1CN1CCN(c2ccccc2)CC1 | inactive |
| C/C=C/c1cc(CN2CCN(c3ccccc3)CC2)c(O)c(OC)c1 | inactive |
| CC(=O)OCC1CC(COC(C)=O)C(COC(C)=O)CC1COC(C)=O (stereo not drawn) | inactive |
| S=c1[nH]nc(-c2cccc(Cl)c2)n1/N=C/c1ccc(-c2ccccc2Br)o1 | inactive |
| CCN1CCC(CNCc2cn(-c3ccc(OC)cc3)nc2-c2ccccc2Cl)C1 (stereo not drawn) | inactive |
| Nc1ncnc(N2CCOCC2)n1 | inactive |
| O=C(COC(=O)c1ccc(O)cc1O)Nc1ccc2ccccc2c1 | inactive |
| CCOC(=O)C1(CCC(=O)OCc2ccccc2)CCCCC1=O (stereo not drawn) | inactive |
| CCC(CC)N1CCN(Cc2nc3ccc([N+](=O)[O-])cc3c(=O)n2-c2ccccc2F)CC1 | inactive |
| OCCCNc1cc(-c2ccccc2)nc2cc(-c3ccc(F)cc3)nn12 | inactive |
| Cc1ccc(C)c(C2=NNC(=O)CC2)c1 | inactive |
| Cc1cccc(C(=O)OCC(=O)N2CCN(C(=O)c3ccco3)CC2)c1O | inactive |
| COc1cc2nc(N3CCNCC3)nc(N)c2cc1OC | inactive |
| OCC[n+]1c2ccccc2nc2ccc(N3CCOCC3)cc21 | inactive |
| CC(C)Oc1ccc(C(=O)CCN2CCOCC2)cc1 | inactive |
| COc1ccc(C(C)=NOC(=O)c2c(-c3ccccc3Cl)noc2C)cc1CN1CCOCC1 | inactive |
| Cc1c(C(O)CN2CCN(Cc3ccc4c(c3)OCO4)CC2)c2ccccc2n1C (stereo not drawn) | inactive |
| Brc1ccc2[nH]c3c(c2c1)CCC3 | inactive |
| Cc1onc(-c2ccccc2)c1C(=O)NCc1ccc(F)cc1 | inactive |
| Cc1ccc(C)c(CN2CCC(CNC(=O)Nc3ccc(Br)cc3F)CC2)c1 | inactive |

| SMILES | outcome |
| --- | --- |
| O=C1c2cc([N+](=O)[O-])cc3cc([N+](=O)[O-])cc(c23)C(=O)N1c1ccccn1 | inactive |
| CC(C)Cc1ccc(CN2CCCC(NC(=O)c3cccc(-n4cnnc4)c3)C2)cc1 (stereo not drawn) | inactive |
| Nc1nc(C2CC2)c(Sc2sc(N)nc2C2CC2)s1 | inactive |
| COc1ccc(C[C@H]2CN3C(=NC[C@H]3C)N2CCNC(=O)CCC2CCCCC2)cc1 | inactive |
| O[C@H]1C[C@H](c2ccc(Cl)cc2)N(CC2CCCCC2)C[C@@H]1n1cc(-c2ccc(F)cc2)nn1 | inactive |
| Cc1sc(NC(=S)NC(=O)c2ccc(C(C)(C)C)cc2)c(C#N)c1C | inactive |
| CC(C)(C)c1ccc(C(=O)NC(=S)Nc2sc3c(c2C#N)CCC3)cc1 | inactive |
| CCOC(=O)C1=C(NC(=S)NC(=O)c2ccccc2)c2ccccc2CC1(C)C | inactive |
| Cc1ccc(NC(=S)NNC(=S)Nc2cccc(C(F)(F)F)c2)cc1 | inactive |
| ClCCn1cnc2c(SCc3ccccc3Cl)ncnc21 | inactive |
| Cc1cccc2sc(N(CCCN(C)C)C(=O)c3ccc4ncsc4c3)nc12 | inactive |
| CC1SCC(NC(=O)c2ccc(Cl)cc2)CS1 (stereo not drawn) | inactive |
| Cc1cccc2c1NC1(CCCC1)CC2C (stereo not drawn) | inactive |
| C/C(CCC12CC3CC(CC(C3)C1)C2)=N\NC(N)=S | inactive |
| CC(=O)NNc1cc(C)nc(N)n1 | inactive |
| Cc1ccc(Cc2c(-c3ccc(C)cc3)nc3c4ccccc4ccn23)cc1 | inactive |
| Cc1cc(SC(C)C(=O)Nc2ncc(Cl)cc2Cl)nc2ccccc12 (stereo not drawn) | inactive |
| COCCn1c(SC(C)C(=O)Nc2ncc(Cl)cc2Cl)nc2ccccc21 (stereo not drawn) | inactive |
| O=C(CCCCN1CCCCC1)c1ccc2c(c1)Cc1ccccc1-2 | inactive |
| CCOC(=O)c1ccc(NC(=S)N(CCN(C)C)Cc2cccs2)cc1 | inactive |
| COc1ccc(Nc2ccccc2N)cc1 | inactive |
| CCc1ccccc1Nc1nc(N)nc(COC(=O)CCC(=O)c2ccc(F)cc2)n1 | inactive |
| COc1ccc(OC)c(Nc2nc(NCCC(C)C)nc(N)c2[N+](=O)[O-])c1 | inactive |
| CCc1ccccc1Nc1nc(N)nc(COC(=O)c2cccn2C)n1 | inactive |
| CCOC(=O)c1c(S(=O)(=O)N2CCC(C)CC2)c(C)n(C)c1C | inactive |
